Screening data deposited in PubChem BioAssay by Broad Institute.
Many of the other results were omitted from the sample, so hits are more common in it than they were.
Tg IFNy HTS: blocks Toxoplasma gondii growth in the presence of IFN-gamma. 69,000 compounds, 3.8% hits. Toxoplasma gondii growth in IFN-gamma-treated host cells; hits give low values. activity change, negative = inhibition, % (no concentration beside the values); in the data active = activity change below about -70%, passing the limit was not always enough;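 note: host cells are HeLa cells infected with Toxoplasma gondii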
Active calls of the source: *; ! = not confirmed by another sample.

SMILES	Tg IFNy HTS
c1coc(CN2Cc3nccn3CC(Cn3cncn3)C2)c1 (centres undefined)	-18.9
CC(C)CNC(=O)[C@H]1C[C@H]2CN(Cc3ccccc3)C[C@H]1O2	-23.9
O=C1CCc2cc(S(=O)(=O)Nc3ccc(Br)cc3)cc3c2N1CC3	242.9
CCOC(=O)c1ccc2c(c1)N(Cc1nc(-c3cccc(C)c3)oc1C)C(=O)c1ccccc1S2	-42.8
N#Cc1ccc(N2CCC3(CC2)CC(c2cccnc2)CO3)cc1 (centres undefined)	-67.0
CC1CCCCN1CCCNC(=O)c1nc(-c2ccc(Cl)cc2)n2c1CCCCC2 (centres undefined)	-37.4
COc1ccc(-c2[nH]ncc2CNC(=O)c2ccc(N3CCOCC3)cc2)cc1	7.4
Clc1ccc2c(NCC3CCCO3)nc(CN3CCSCC3)nc2c1 (centres undefined)	-7.7
CCCN(CCC)S(=O)(=O)c1ccc(C(=O)ON=C2C3CC4CC(C3)CC2C4)cc1	-79.2*
O=C(c1cn[nH]n1)N(Cc1ccccc1)Cc1nccs1	-2.9
Cc1nc(N)sc1C(=O)NCCO	9.2
CC(C)CS(=O)(=O)N1C[C@H]2C[C@H](C(=O)Nc3cccnc3)[C@@H](C1)O2	152.0
COc1ccc(-c2ccc(SCC(=O)N3c4cc(C)ccc4C(C)=CC3(C)C)nn2)cc1	-30.2
Cc1oc(-c2ccc(NC(=O)c3ccc(F)cc3)cc2)nc1Cn1cccn1	23.4
Cc1ccc(-c2cccc(C(=O)N(CCO)Cc3nccs3)c2)o1	-53.8
COc1ccc(C(=O)NCCc2sc(-c3cccc(F)c3)nc2C)c(OC)c1	-42.2
COc1ncnc2c1CCN(C(=O)c1ccnnc1)CC2	-5.6
Cc1cccnc1C(=O)N1CC[C@H](O)C[C@@H]1C(=O)O	-22.1
Cc1cccc(-c2nnc(-c3nc(NCc4ccc(F)cc4)c4ccccc4n3)o2)c1	-59.2
O=C(CC1COCCN1)N1CC=C(c2ccc(F)cc2)CC1 (centres undefined)	9.1
CC(C)NC(=O)N1CCC2(CC1)CC1(CCN(c3ncccn3)CC1)C(=O)N2C	2.9
Cc1cccc(CN2CCC3(CCN(S(=O)(=O)C4CC4)C3)C2=O)c1 (centres undefined)	-4.6
CN(Cc1ccccn1)C(=O)c1cc(-c2cnc(-c3cccc(F)c3)nc2)cn1C	170.0
Cc1ccccc1OCC(=O)NCCc1sc(-c2ccc(Cl)cc2)nc1C	27.6
COc1ncc(C2(O)CCN(Cc3ccc(COC(C)=O)o3)CC2)c(OC)n1	32.2
SMILES	Tg IFNy HTS
CCOc1ccc(CCNC(=O)c2nc(N3CCC(C)CC3)c3ccccc3n2)cc1OCC	-98.3*
O=C(Oc1ccc(Cl)cc1)c1cscc1Sc1ccc(Cl)cc1	-101.4*
O=C(Oc1cccccc1=O)c1ccccc1	0.1
O=c1[nH]c2cc(Cl)c(Cl)cc2[nH]c1=O	-72.1*
CSc1cccc(NC(=S)N2CCCCC2CCN2CCOCC2)c1 (centres undefined)	14.7
O=C1CCc2cc(S(=O)(=O)Nc3ccc(Cl)cc3)cc3c2N1CC3	-17.0
COC(=O)[C@]1(C)N[C@H](c2cnn(-c3ccccc3C)c2)[C@@H]2C(=O)N(C)C(=O)[C@@H]21	5.5
CCCN1C(=O)CCc2cc(NC(=O)c3ccc(Cl)s3)ccc21	-89.7*
CC1(C)CC(=O)c2c(nc3ccccc3c2N)C1	22.8
CCOc1ccc(C(=O)NCCc2sc(-c3ccc(C)cc3)nc2C)cc1	2.4
C[C@@H]1CN([C@H](C)CO)S(=O)(=O)c2ccc(-c3ccncc3)cc2O[C@H]1CN(C)S(C)(=O)=O	-104.1*
COc1ccc(Cl)cc1C(=O)NCCc1csc(-c2ccc(F)cc2)n1	-83.5*
CC(C)CN1CCS(=O)(=O)[C@H]2CCN(S(=O)(=O)c3ccccc3)CC[C@@H]21	-30.0
Cn1nccc1C(=O)N1CCC(c2n[nH]c(=O)n2Cc2ccccc2)CC1	77.4
Cc1nc(CC(=O)N2CCCC2c2ccc3c(NCc4ccccc4)n[nH]c3n2)cs1 (centres undefined)	-76.2*
CC(=O)N1CCC2(CCCN2C(=O)c2ccno2)CC1	-4.7
Cc1noc(C)c1CN1CCC(c2n[nH]c(=O)n2Cc2ccccc2)CC1	3.0
Nc1nc2c(ccc3[nH]c(=O)c(=O)[nH]c32)s1	-37.0
CCN1c2cc(Cl)ccc2C(=O)NC12CCN(C(=O)NCCc1ccccc1)CC2	-41.2
C(=C/c1nccc2c1[nH]c1ccccc12)/c1ccc2c(c1)OCO2	132.7
O=C(NCc1ccc(N2CCOCC2)cc1)c1csc(-c2ccc(N3CCCC3)nc2)n1	84.3
O=C(Nc1ccc(Cl)cc1)c1cnc(NC2CCCCC2)cc1C(F)(F)F	-110.2*
COc1ccc(CNC(=O)C2=C(C)C(=O)OC23CCN(S(C)(=O)=O)CC3)cc1OC	14.7
COCCSc1nnc(NC(=O)c2ccco2)s1	192.0
O=C(c1ccc(Cl)c(Cl)c1)N1CCC(Cn2cccc2)CC1	-11.4
CC(=O)NCCc1csc(-c2cccc(F)c2)n1	102.1
CCN(CC)c1ncnc2c1cnn2CC(=O)NCc1cccc(C(F)(F)F)c1	146.3
